Assay results from PubChem BioAssay (EPA / NIEHS).
Inconclusive results are not listed. Calls of active or inactive are those of the source. Rule for the calls: active = hit-call score of the fitted dose curve at least 0.9, where 1 is the maximum; inconclusive = response in the unintended direction; inactive = score below 0.9.

Experiment: ACEA_ER_AUC_viability: ACEA Biosciences xCELLigence Real-Time Cell Analysis on Estrogen Receptor Agonism for Viability (AID 2283782);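 note: continuous compound exposure with impedance area under curve over 80 h; hit means loss of impedance signal meaning reduced cell growth or viability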
Method in brief: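 T-47D human breast cells in phenol red-free RPMI1640 with 10% charcoal-stripped FBS were dosed with an 8-point 1:4 dilution series from 100 uM top final concentration, in duplicate. Impedance-based growth was followed for 80 h; AUC analysed versus DMSO.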

| SMILES | AC50 | outcome |
| --- | --- | --- |
| Cl/C=C\C[N+]12CN3CN(CN(C3)C1)C2 | 50 µM (active) |  |
| N#CCc1ccc(Cl)cc1 |  | inactive |
| N#CCCO | 22 µM (active) |  |
| COc1ccc(OC)c(C=O)c1 | 50 µM (active) |  |
| O=[N+]([O-])c1ccc2c3c(cccc13)CC2 |  | inactive |
| COc1ccc(C=O)cc1 |  | inactive |
| Clc1nc(Cl)nc(Cl)n1 |  | inactive |
| NC(=S)Nc1ccccc1 | 60.6 µM (active) |  |
| CCCCCCCCC(=O)NCc1ccc(O)c(OC)c1 | 50 µM (active) |  |
| COC(=O)c1sccc1S(=O)(=O)NC(=O)Nc1nc(C)nc(OC)n1 |  | inactive |
| BrCCBr |  | inactive |
| ClC(Cl)=C(Cl)C(Cl)=C(Cl)Cl |  | inactive |
| C[C@@H](Oc1ccc(Cl)cc1Cl)C(=O)O |  | inactive |
| CC(=O)c1cc(C(C)(C)C)cc2c1CCC2(C)C |  | inactive |
| CCC(=O)C(CC(C)N(C)C)(c1ccccc1)c1ccccc1 (stereo not given) | 36.2 µM (active) |  |
| CC(C)C1CCC(Cc2ccc(Cl)cc2)C1(O)Cn1cncn1 (stereo not given) | 19.9 µM (active) |  |
| COP(=S)(OC)Oc1cc(Cl)c(Br)cc1Cl | 92.6 µM (active) |  |
| O=C(O)CCC(F)(C(F)(F)F)C(F)(F)F |  | inactive |
| Cc1cc(=O)[nH]o1 |  | inactive |
| CCOP(=S)(OCC)Oc1nc(Cl)c(Cl)cc1Cl | 87.6 µM (active) |  |
| Cc1cc(Cl)ccc1O[C@H](C)C(=O)O |  | inactive |
| CCOP(=S)(OCC)Oc1ccc(S(C)=O)cc1 (stereo not given) |  | inactive |
| CCC(C)(C)c1ccc(O)c(C(C)(C)CC)c1 | 14.9 µM (active) |  |
| CCSC(C)CC1CC(=O)C(C(CC)=NOC/C=C/Cl)=C(O)C1 (stereo not given) |  | inactive |
| CCCCCCCCCl |  | inactive |
| CCOC(=O)/C=C(C)/C=C/C[C@@H](C)CCCC(C)C | 87.8 µM (active) |  |
| OCC(O)CCl (stereo not given) |  | inactive |
| Nc1ccc(Cl)cc1C(=O)c1ccccc1 |  | inactive |
| COP(=S)(OC)Oc1ccc(Sc2ccc(OP(=S)(OC)OC)cc2)cc1 | 85.5 µM (active) |  |
| CC(C)(c1ccccc1)c1ccc(O)c(C(C)(C)c2ccccc2)c1 | 8.68 µM (active) |  |
